Reference: PubChem BioAssay AID1159580 (chemical genetic matrix, 2015)
Screen size: about 5,500 compounds; about 2,000 (36%) were called active. Another 18% or so got no clear call; they are omitted. No stated cut-off is given here; in the data, active means normalized growth mostly below about 0.91 (no sharp cut-off); inconclusive means no clear call, values can overlap the other calls; inactive means mostly above about 0.92. The list shows a part of the results.

Test: chemical genetic growth profiling, strain panel (AID 1159580);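 further: tested at 20 µM; growth read once vehicle control cultures reached saturation at 30 °C; 1 = growth at the plate median or of vehicle wells; lower values mean less growth of the strain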
Details: growth OD

Measured: normalized growth

Cc1cc(=O)c2c(O)c(C)c(O)cc2o1
active: S. cerevisiae deletion strains, locus YKR001C, strain vps1, active compounds read low 0.888 | S. cerevisiae deletion strains, locus YPR163C, strain tif3, active compounds read low 0.866
inactive: S. cerevisiae deletion strains, locus YAL021C, strain ccr4, active compounds read low 1 | S. cerevisiae deletion strains, locus YAL026C, strain drs2, active compounds read low 1.04 | S. cerevisiae deletion strains, locus YAL030W, strain snc1, active compounds read low 1.02 | S. cerevisiae deletion strains, locus YBL061C, strain skt5, active compounds read low 1.02 | S. cerevisiae deletion strains, locus YBR009C, strain hhf1, active compounds read low 1.01 | S. cerevisiae deletion strains, locus YBR021W, strain FUR4, active compounds read low 0.91 | S. cerevisiae deletion strains, locus YBR023C, strain chs3, active compounds read low 1.03 | S. cerevisiae deletion strains, locus YBR171W, strain sec66, active compounds read low 1.03 | S. cerevisiae deletion strains, locus YBR229C, strain ROT2, active compounds read low 1.02 | S. cerevisiae deletion strains, locus YBR231C, strain swc5, active compounds read low 1.02 | S. cerevisiae deletion strains, locus YBR279W, strain paf1, active compounds read low 1.01 | S. cerevisiae deletion strains, locus YCL011C, strain gbp2, active compounds read low 1.04 | S. cerevisiae deletion strains, locus YCL016C, strain dcc1, active compounds read low 1.01 | S. cerevisiae deletion strains, locus YCL029C, strain bik1, active compounds read low 0.975 | S. cerevisiae deletion strains, locus YCL069W, strain vba3, active compounds read low 1.02 | S. cerevisiae deletion strains, locus YCR088W, strain abp1, active compounds read low 1.02 | S. cerevisiae deletion strains, locus YDL005C, strain med2, active compounds read low 1.02 | S. cerevisiae deletion strains, locus YDL035C, strain GPR1, active compounds read low 0.978 | S. cerevisiae deletion strains, locus YDL040C, strain nat1, active compounds read low 1.01 | S. cerevisiae deletion strains, locus YDL074C, strain BRE1, active compounds read low 0.973 | S. cerevisiae deletion strains, locus YDL101C, strain DUN1, active compounds read low 0.991 | S. cerevisiae deletion strains, locus YDL134C, strain PPH21, active compounds read low 0.983 | S. cerevisiae deletion strains, locus YDL185W, strain tfp1, active compounds read low 0.983 | S. cerevisiae deletion strains, locus YDL192W, strain arf1, active compounds read low 0.954 | S. cerevisiae deletion strains, locus YDR001C, strain nth1, active compounds read low 1.02 | S. cerevisiae deletion strains, locus YDR069C, strain doa4, active compounds read low 1.02 | S. cerevisiae deletion strains, locus YDR101C, strain arx1, active compounds read low 0.957 | S. cerevisiae deletion strains, locus YDR137W, strain rgp1, active compounds read low 1.03 | S. cerevisiae deletion strains, locus YDR159W, strain sac3, active compounds read low 1.03 | S. cerevisiae deletion strains, locus YDR162C, strain NBP2, active compounds read low 0.922 | S. cerevisiae deletion strains, locus YDR195W, strain ref2 1.01 | S. cerevisiae deletion strains, locus YDR297W, strain sur2, active compounds read low 1.01 | S. cerevisiae deletion strains, locus YDR318W, strain mcm21, active compounds read low 0.95 | S. cerevisiae deletion strains, locus YDR334W, strain swr1, active compounds read low 1.01 | S. cerevisiae deletion strains, locus YDR335W, strain msn5, active compounds read low 1.04 | S. cerevisiae deletion strains, locus YDR388W, active compounds read low 0.988 | S. cerevisiae deletion strains, locus YDR392W, strain spt3, active compounds read low 1.04 | S. cerevisiae deletion strains, locus YDR502C, strain sam2, active compounds read low 0.935 | S. cerevisiae deletion strains, locus YEL003W, strain gim4, active compounds read low 1.02 | S. cerevisiae deletion strains, locus YEL037C, strain rad23, active compounds read low 1.03 | S. cerevisiae deletion strains, locus YEL061C, strain CIN8 (second series), active compounds read low 1.01 | S. cerevisiae deletion strains, locus YEL061C, strain CIN8, active compounds read low 1 | S. cerevisiae deletion strains, locus YER015W, strain faa2, active compounds read low 1.02 | S. cerevisiae deletion strains, locus YER016W, strain bim1, active compounds read low 1.01 | S. cerevisiae deletion strains, locus YER110C, active compounds read low 0.96 | S. cerevisiae deletion strains, locus YER111C, strain swi4, active compounds read low 1.03 | S. cerevisiae deletion strains, locus YER155C, strain BEM2 (second series), active compounds read low 1.04 | S. cerevisiae deletion strains, locus YER155C, strain BEM2, active compounds read low 1.02 | S. cerevisiae deletion strains, locus YER167W, strain BCK2, active compounds read low 1.01 | S. cerevisiae deletion strains, locus YFR010W, strain ubp6, active compounds read low 1.04 | S. cerevisiae deletion strains, locus YGL078C, strain dbp3, active compounds read low 0.949 | S. cerevisiae deletion strains, locus YGL086W, strain mad1, active compounds read low 0.967 | S. cerevisiae deletion strains, locus YGL167C, strain pmr1, active compounds read low 1.03 | S. cerevisiae deletion strains, locus YGL173C, strain kem1, active compounds read low 1.02 | S. cerevisiae deletion strains, locus YGL227W, strain vid30, active compounds read low 1.02 | S. cerevisiae deletion strains, locus YGL240W, strain doc1, active compounds read low 1.01 | S. cerevisiae deletion strains, locus YGL248W, strain PDE1, active compounds read low 0.997 | S. cerevisiae deletion strains, locus YGL253W, strain hxk2, active compounds read low 1.02 | S. cerevisiae deletion strains, locus YGR078C, strain PAC10, active compounds read low 0.963 | S. cerevisiae deletion strains, locus YGR135W, strain pre9, active compounds read low 0.932 | S. cerevisiae deletion strains, locus YGR252W, strain gcn5, active compounds read low 0.815 | S. cerevisiae deletion strains, locus YHR013C, strain ard1, active compounds read low 1.07 | S. cerevisiae deletion strains, locus YHR027C, strain rpn1, active compounds read low 1.03 | S. cerevisiae deletion strains, locus YHR079C, strain IRE1 (second series), active compounds read low 0.978 | S. cerevisiae deletion strains, locus YHR094C, strain hxt1, active compounds read low 0.984 | S. cerevisiae deletion strains, locus YHR129C, strain ARP1, active compounds read low 1 | S. cerevisiae deletion strains, locus YHR142W, strain chs7, active compounds read low 1.04 | S. cerevisiae deletion strains, locus YHR200W, strain rpn10, active compounds read low 0.958 | S. cerevisiae deletion strains, locus YIL066C, strain RNR3, active compounds read low 1.02 | S. cerevisiae deletion strains, locus YIL073C, strain SPO22, active compounds read low 0.999 | S. cerevisiae deletion strains, locus YIL125W, strain kgd1, active compounds read low 0.986 | S. cerevisiae deletion strains, locus YIR030C, strain dcg1, active compounds read low 0.99 | S. cerevisiae deletion strains, locus YJL092W, strain hpr5, active compounds read low 1.02 | S. cerevisiae deletion strains, locus YJL095W, strain BCK1 (second series), active compounds read low 1.02 | S. cerevisiae deletion strains, locus YJL095W, strain BCK1, active compounds read low 0.934 | S. cerevisiae deletion strains, locus YJL115W, strain asf1, active compounds read low 1.03 | S. cerevisiae deletion strains, locus YJL129C, strain trk1, active compounds read low 1.01 | S. cerevisiae deletion strains, locus YJL134W, strain LCB3, active compounds read low 1.01 | S. cerevisiae deletion strains, locus YJL154C, strain vps35, active compounds read low 1.03 | S. cerevisiae deletion strains, locus YJL164C, strain tpk1, active compounds read low 1.01 | S. cerevisiae deletion strains, locus YJL166W, strain qcr8, active compounds read low 1.01 | S. cerevisiae deletion strains, locus YJL168C, strain set2, active compounds read low 0.994 | S. cerevisiae deletion strains, locus YJL187C, strain SWE1 (second series), active compounds read low 0.971 | S. cerevisiae deletion strains, locus YJL187C, strain SWE1, active compounds read low 1 | S. cerevisiae deletion strains, locus YJR043C, strain POL32, active compounds read low 0.992 | S. cerevisiae deletion strains, locus YKL009W, strain mrt4, active compounds read low 0.961 | S. cerevisiae deletion strains, locus YKL068W, active compounds read low 1 | S. cerevisiae deletion strains, locus YKL085W, strain MDH1 (second series), active compounds read low 0.996 | S. cerevisiae deletion strains, locus YKL085W, strain MDH1, active compounds read low 0.996 | S. cerevisiae deletion strains, locus YKL160W, strain elf1, active compounds read low 1.02 | S. cerevisiae deletion strains, locus YKR026C, strain gcn3, active compounds read low 1.02 | S. cerevisiae deletion strains, locus YKR091W, strain srl3, active compounds read low 1.02 | S. cerevisiae deletion strains, locus YLL001W, strain dnm1, active compounds read low 1.02 | S. cerevisiae deletion strains, locus YLL026W, active compounds read low 1.01 | S. cerevisiae deletion strains, locus YLL041C, strain sdh2, active compounds read low 1.02 | S. cerevisiae deletion strains, locus YLR027C, strain aat2, active compounds read low 1 | S. cerevisiae deletion strains, locus YLR039C, strain RIC1, active compounds read low 1.1 | S. cerevisiae deletion strains, locus YLR058C, strain SHM2, active compounds read low 0.978 | S. cerevisiae deletion strains, locus YLR102C, strain apc9, active compounds read low 0.976 | S. cerevisiae deletion strains, locus YLR221C, strain rsa3, active compounds read low 1.01 | S. cerevisiae deletion strains, locus YLR258W, strain gsy2, active compounds read low 1.01 | S. cerevisiae deletion strains, locus YLR262C, strain YPT6 (second series), active compounds read low 1.01 | S. cerevisiae deletion strains, locus YLR262C, strain YPT6, active compounds read low 1.12 | S. cerevisiae deletion strains, locus YLR268W, strain sec22, active compounds read low 0.957 | S. cerevisiae deletion strains, locus YLR320W, strain mms22, active compounds read low 1.04 | S. cerevisiae deletion strains, locus YLR330W, strain CHS5, active compounds read low 0.998 | S. cerevisiae deletion strains, locus YLR342W, strain FKS1, active compounds read low 1.01 | S. cerevisiae deletion strains, locus YLR357W, strain rsc2, active compounds read low 1.02 | S. cerevisiae deletion strains, locus YLR370C, strain arc18, active compounds read low 1.04 | S. cerevisiae deletion strains, locus YLR371W, strain rom2, active compounds read low 0.954 | S. cerevisiae deletion strains, locus YLR384C, strain iki3, active compounds read low 1.01 | S. cerevisiae deletion strains, locus YLR418C, strain cdc73, active compounds read low 0.854 | S. cerevisiae deletion strains, locus YML016C, strain PPZ1, active compounds read low 1.01 | S. cerevisiae deletion strains, locus YML032C, strain rad52, active compounds read low 0.929 | S. cerevisiae deletion strains, locus YML120C, strain ndi1, active compounds read low 1.02 | S. cerevisiae deletion strains, locus YML124C, strain tub3, active compounds read low 0.99 | S. cerevisiae deletion strains, locus YMR058W, strain fet3, active compounds read low 1.03 | S. cerevisiae deletion strains, locus YMR078C, strain ctf18, active compounds read low 0.983 | S. cerevisiae deletion strains, locus YMR125W, strain sto1, active compounds read low 0.989 | S. cerevisiae deletion strains, locus YMR129W, active compounds read low 1.02 | S. cerevisiae deletion strains, locus YMR205C, strain PFK2, active compounds read low 1.01 | S. cerevisiae deletion strains, locus YMR223W, strain ubp8, active compounds read low 0.963 | S. cerevisiae deletion strains, locus YMR231W, strain pep5, active compounds read low 1.02 | S. cerevisiae deletion strains, locus YMR307W, strain GAS1, active compounds read low 0.989 | S. cerevisiae deletion strains, locus YNL067W, strain RPL9B, active compounds read low 0.971 | S. cerevisiae deletion strains, locus YNL071W, strain lat1, active compounds read low 1.02 | S. cerevisiae deletion strains, locus YNL128W, strain TEP1, active compounds read low 0.993 | S. cerevisiae deletion strains, locus YNL209W, strain ssb2, active compounds read low 1.02 | S. cerevisiae deletion strains, locus YNL233W, strain BNI4, active compounds read low 0.956 | S. cerevisiae deletion strains, locus YNL248C, strain rpa49, active compounds read low 1.01 | S. cerevisiae deletion strains, locus YNL250W, strain rad50, active compounds read low 0.967 | S. cerevisiae deletion strains, locus YNL271C, strain bni1, active compounds read low 0.993 | S. cerevisiae deletion strains, locus YNL298W, strain CLA4, active compounds read low 0.969 | S. cerevisiae deletion strains, locus YNL307C, strain MCK1, active compounds read low 0.971 | S. cerevisiae deletion strains, locus YNL322C, strain KRE1 (second series), active compounds read low 1.02 | S. cerevisiae deletion strains, locus YNL322C, strain KRE1, active compounds read low 0.994 | S. cerevisiae deletion strains, locus YNR049C, strain mso1, active compounds read low 1.01 | S. cerevisiae deletion strains, locus YNR052C, strain pop2, active compounds read low 0.987 | S. cerevisiae deletion strains, locus YOL006C, strain TOP1, active compounds read low 0.946 | S. cerevisiae deletion strains, locus YOL012C, strain htz1 1.07 | S. cerevisiae deletion strains, locus YOL147C, strain pex11, active compounds read low 0.966 | S. cerevisiae deletion strains, locus YOR001W, strain rrp6, active compounds read low 1.03 | S. cerevisiae deletion strains, locus YOR061W, strain CKA2, active compounds read low 1.02 | S. cerevisiae deletion strains, locus YOR069W, strain VPS5, active compounds read low 1 | S. cerevisiae deletion strains, locus YOR070C, strain gyp1, active compounds read low 1.02 | S. cerevisiae deletion strains, locus YOR080W, strain dia2, active compounds read low 1.02 | S. cerevisiae deletion strains, locus YOR083W, strain WHI5, active compounds read low 1.01 | S. cerevisiae deletion strains, locus YOR106W, strain vam3, active compounds read low 1.02 | S. cerevisiae deletion strains, locus YOR136W, strain idh2, active compounds read low 0.949 | S. cerevisiae deletion strains, locus YOR144C, strain elg1, active compounds read low 0.988 | S. cerevisiae deletion strains, locus YOR184W, strain ser1, active compounds read low 0.986 | S. cerevisiae deletion strains, locus YOR265W, strain rbl2, active compounds read low 1.01 | S. cerevisiae deletion strains, locus YOR270C, strain vph1, active compounds read low 1.07 | S. cerevisiae deletion strains, locus YOR290C, strain snf2, active compounds read low 1.03 | S. cerevisiae deletion strains, locus YOR316C, strain cot1, active compounds read low 0.983 | S. cerevisiae deletion strains, locus YPL051W, strain arl3, active compounds read low 1.02 | S. cerevisiae deletion strains, locus YPL078C, strain atp4, active compounds read low 1.03 | S. cerevisiae deletion strains, locus YPL106C, strain sse1, active compounds read low 1.03 | S. cerevisiae deletion strains, locus YPL240C, strain hsp82, active compounds read low 1.01 | S. cerevisiae deletion strains, locus YPL241C, strain CIN2, active compounds read low 0.997 | S. cerevisiae deletion strains, locus YPR119W, strain clb2, active compounds read low 0.99 | S. cerevisiae deletion strains, locus YPR141C, strain kar3, active compounds read low 1.01 | S. cerevisiae deletion strains, locus YPR167C, strain met16, active compounds read low 0.957 | S. cerevisiae deletion strains, strain wtn01, active compounds read low 0.97 | S. cerevisiae strains, strain wild type, active compounds read low 1.02
